TTR transcr act: TTR transcription activators in neuroblastoma reporter cells, primary screen, cell-based, luminescence, SH-SY5Y, TTR promoter Gaussia luciferase | 100% = recombinant luciferase protein wells | actives 1.3% (n = 92,000) | activation, % at 16.7 µM;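 active = activation above the mean of all tested compounds plus 3 SD, cut at about 9.5% in these data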;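 note: cells exposed to compounds for one day before reading; 0% = median of all test compound wells on the plate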
HuH7 TTR inh: TTR promoter reporter inhibitors in hepatoma cells, counter-screen for TTR transcription activator project, cell-based, luminescence, HuH7 hepatoma; shares compounds with TTR transcr act; HuH7 TTR promoter-Gaussia luciferase reporter; inhibition, % at 16.7 µM; actives 4% (n = 1,100);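 active = average inhibition above the solvent-only control wells' mean plus 3 SD, cut at about 15% in these data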;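 note: 0% = cells with DMSO only and 100% = cells with inhibitor control FD; inhibitors lower well luminescence so higher value means more inhibition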
TTR act confirm: TTR transcription activators, retest, confirmation, cell-based, luminescence, SH-SY5Y, triplicate. shares compounds with TTR transcr act. SHSY5Y TTR promoter Gaussia luciferase; 100% = purified Lucia enzyme wells, no cells. activation, % at 16.7 µM. 1,100 tested, under 10 active. AID 1117280, 2014;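 active = mean activation above a set limit taken from the earlier primary screen, cut at about 11% in these data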;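 note: 0% = DMSO-treated cells and 100% = recombinant Lucia luciferase without cells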
An asterisk follows results filed as active. The sample as a whole holds a higher share of hits than the screen did.

SMILES	TTR transcr act	others
CCOC(=O)c1cc(C(=O)NN)c(C)nc1C	-1
Cc1ccc(S(=O)(=O)N(C)C[C@@H]2Oc3ccc(NS(=O)(=O)c4ccccc4)cc3CC(=O)N([C@@H](C)CO)C[C@H]2C)cc1	-3
COC(=O)[C@]12C[C@H](CC(=O)N3CCC(c4ccccc4)CC3)C(=O)N(Cc3ccc(Cl)cc3Cl)C1=C[C@H](C1CCCC1)O[C@@H]2C	-1
CC(C)(C)c1ccc(C(=O)Nc2cc(Cl)c(F)cc2C(=O)O)cc1	-2
O=C(/C=C/[C@H]1O[C@@H](n2cnc3c(NC(=O)c4ccccc4)ncnc32)[C@H](O)[C@@H]1O)NCCc1ccc(F)cc1	21*	HuH7 TTR inh=-22;TTR act confirm=0
Cn1ccc2c(-c3ccc(C(=O)O)cc3)cc3c(c21)C1CCC3C1 (stereo not given)	12*	HuH7 TTR inh=-12;TTR act confirm=0
Cc1ccc(CN2CCCCC(NC(=O)c3ccc(F)c(F)c3)C2=O)cc1 (stereo not given)	-2
CCCC1CCC2(CC1)CCC2OC(=S)Nc1ccc(Cl)cc1 (stereo not given)	0
CN1C(=O)CSc2ccc(NC(=O)N3CCc4ccccc43)cc21	-4
COc1ccc(C(CC(=O)O)NC(=O)c2cc3cc(Br)ccc3oc2=O)cc1OC (stereo not given)	-2
CCCCn1c(SCC(=O)Nc2oc(C)c3c(C)n[nH]c(=O)c23)nc2cc(S(N)(=O)=O)ccc21	1
COc1cccc(C(=O)NCc2cccnc2)c1	-2
COC(=O)[C@]1(C)CN(C(=O)OC(C)(C)C)C2=C1C(=O)C[C@@](C)(C(=O)OC(C)(C)C)C2	-2
NC(=O)c1nsc(C(=O)N(Cc2cccnc2)C(C(=O)NC2CCCC2)c2ccc(F)cc2)c1N (stereo not given)	0
O=C(CSCC(=O)Nc1cccc2ccccc12)Nc1cccc2ccccc12	-1
COc1ccccc1Cn1nc(C(=O)O)c2ccccc2c1=O	2
CCCCOc1ccc(NC(=O)CN2CCN(CC)CC2)cc1	24*	HuH7 TTR inh=-9;TTR act confirm=1
COc1ccc(C(=O)C2CCN(C(=O)c3ccco3)CC2)cc1	11*	HuH7 TTR inh=11;TTR act confirm=-1
C[C@H]1[C@@H](N(C)C)CC[C@@]23CCCN2C(=O)CCC[C@@H]13	0
Cn1c(N)c(C(=O)CCl)c(=O)n(Cc2ccccc2)c1=O	12*
COC(=O)c1ccc(Cn2ccc3ccc(-c4ccc5ccn(Cc6ccccc6)c5c4)cc32)cc1	0
Cc1ccc(C(=O)Nc2cc3c(oc2=O)CCCC3=O)cc1	28*	HuH7 TTR inh=8;TTR act confirm=0
COc1ccc2[nH]cc(C(=O)CN3CCC(C)CC3)c2c1	0
O=[N+]([O-])c1ccc2nc(COCc3nc4ccccc4[nH]3)[nH]c2c1	8
COc1ccc(-n2nc(C(=O)NCC(=O)NCc3ccco3)c3ccccc3c2=O)cc1	0
SMILES	TTR transcr act	others
C[C@H](NS(=O)(=O)c1ccccc1)C(=O)N1CCN(C(c2ccccc2)c2ccccc2)CC1	-3
O=S(=O)(Nc1ccccn1)c1cnc(Cl)c(Br)c1	20*	HuH7 TTR inh=-8;TTR act confirm=0
O=C(NCCc1c[nH]c2ccccc12)[C@H](Cc1c[nH]c2ccccc12)NC1(C(=O)NC2CCCCC2)CCCCCCC1	-1
COc1c2ccoc2c(OC[C@@H](OC(C)=O)C(C)(C)O)c2oc(=O)ccc12	1
CCCCNC(=O)N1CCN(c2ccccc2OCC)CC1	-1
Cc1cc(NCCO)c2cc(O)ccc2n1	6
Cc1cc(C)nc(NC(=S)N2CCN(c3ncc(C(F)(F)F)cc3Cl)CC2)c1	1
C[C@]12C(=O)N(c3cccc(F)c3)C(=O)N1[C@H]1c3ccccc3OC[C@@H]1[C@H]2c1ccccc1	-2
COCC(=O)Nc1nnc(-c2cccs2)s1	1
CC(C)(C)[C@@H]1CCC(=O)N(CC[C@H](N=[N+]=[N-])c2ccccc2)CC1	0
Nc1[nH]c(C(=O)c2ccccc2)c(-c2ccc(Cl)cc2)c1C(=O)NCCC1=CCCCC1	0
COc1cc(/C=C/C(=O)c2ccccc2)cc(OC)c1OC	-4
CC(=O)c1cc(-c2cccc(CO)c2)c(=O)n2c1CCC2	1
NCCNc1ccc2nnnn2n1	19*	HuH7 TTR inh=-8;TTR act confirm=3
CCCCNC(=O)c1cc(S(=O)(=O)N2CCCCC2)oc1C	0
CC(C)(C)C1=Nn2c(nnc2C2CCCCC2)SC1	2
COc1ccc(NC(=O)CC2C(=O)NCCN2C(=O)Nc2ccc(C(F)(F)F)cc2)cc1 (stereo not given)	0
C#CCNC(=O)C[C@@H]1C(=O)N2CCCC3=C2[C@@]1(C(=O)OC)CCCC3	0
O=S1(=O)c2ccc(N3CCCC3)cc2Oc2ccccc2CN1Cc1cn(Cc2ccc(F)cc2)nn1	0
CCCCOc1ccc(C(=O)NC2CCCCN(Cc3ccc(Cl)cc3)C2=O)cc1 (stereo not given)	-2
Nc1nc(Nc2ccccc2)sc1C(=O)c1ccccc1	-3
O=C(OCC#CCSc1nnc(-c2cccc3ncccc23)o1)c1ccc(F)cc1	-2
O=C1CCC(CCc2nc3ccccc3[nH]2)(c2ccccc2)C(=O)N1 (stereo not given)	21*	HuH7 TTR inh=8;TTR act confirm=3
c1ccc(CCNc2ccc3nncn3n2)cc1	5
COc1cc(CO)ccc1OCC(=O)N1CCc2ccccc21	-2
SMILES	TTR transcr act	others
CCOC(=O)C1C[C@@H](O)C=CC1=O (stereo not given in full)	0
O=C1CCC[C@H]2C[C@H](NCc3ccco3)CC[C@]23CCCN13	0
CC1(c2nnnn2Cc2ccccc2)CCC(=O)N1CCc1ccccc1F (stereo not given)	11*	HuH7 TTR inh=-11;TTR act confirm=0
Clc1cc(Cl)cc(CNC2CCC23CCCCC3)c1 (stereo not given)	1
O=c1c2cc3cc(Cl)ccc3nc2ncn1Cc1ccc(Oc2ccccc2)cc1	-1
O=C1c2ccccc2C(=O)N1c1nccs1	0
O=c1ccn([C@@H]2O[C@H](CNCc3ccc(-n4cccn4)cc3)[C@@H](O)[C@H]2O)c(=O)[nH]1	-1
CCOc1ccccc1NC(=O)Cc1coc2cc(C)ccc12	14*	HuH7 TTR inh=-25;TTR act confirm=2
C[C@H]1[C@H](NC(=O)c2cccc(C(F)(F)F)c2)CC[C@@]23CCCN2C(=O)CCC[C@@H]13	-1
O=S(=O)(NCCNc1nccc(C(F)(F)F)n1)c1ccccc1	9.8*	HuH7 TTR inh=-13;TTR act confirm=1
